# The whole screen tested about 68,000 compounds, of which about 2,700 (4%) showed an effect of 50% or more. For the sample, strong results were picked, then their nearest neighbours and some compounds at random.
# Test system: Plasmodium berghei
# Experiment: Screen against P. berghei liver stage (PbLuc), transformed with Luciferase, at 2uM
# Assay type: functional, HepG2
# Settings: tested at 2 uM
row,Structure (SMILES),INHIBITION [%]
1,Cc1cc(C)cc(CN2CCN(Cc3cccc(CCN)c3)CC2=O)c1,61.75
2,O=C(NCCCc1cccs1)N1CCCCC1CCO (configuration not stated),39.97
3,Cc1nc(C)n(CC2CCCCN2CC(=O)Nc2nnc(C)s2)n1 (configuration not stated),19.97
4,O=S(=O)(c1cccc(F)c1)N1C[C@H]2CC[C@@H](C1)N(Cc1ccccc1)C2,-13.58
5,O=C(NCCOc1ccccc1)NCC(O)c1cccs1 (configuration not stated),-85.29
6,CCc1c(C)nc2ccccc2c1N1CCC(O)CC1,60.13
7,O=C(NCCn1ccnc1)N1CCN(Cc2ccco2)CC1,54.28
8,Cc1csc(N2CCN(Cc3ccccn3)CC2C)n1 (configuration not stated),-13.94
9,CCn1nc(C)cc1C(=O)N1C[C@@H]2C[C@@H](c3nnc(C)[nH]3)O[C@@H]2C1,24.23
10,CC(C)COC[C@@H]1CC[C@H]2[C@H](CCN2C(=O)c2ccncc2F)O1,31.08
11,CCN(Cc1nc(COC)no1)C[C@]1(O)CCCN2CCCC[C@@H]21,21.67
12,COCCN1C[C@@H]2CN(S(=O)(=O)c3cccs3)C[C@@H]2C1=O,-8.59
13,Cc1cc(CS(=O)(=O)NC2CCCc3ccccc32)on1 (configuration not stated),57.34
14,Cc1ncc2c(n1)CN(Cc1nnc(-c3ccccc3)o1)CC2,33.5
15,COc1cc(C(=O)NC2COc3ccccc3C2)ccc1OCC(N)=O (configuration not stated),-3.62
16,O=C(CCc1nccs1)N1CCN(c2ccccc2F)CC1,44.12
17,CN(C)C(=O)N1C[C@H]2CC[C@@H](C1)N(C(=O)c1c(Cl)cccc1Cl)C2,-42.12
18,CN(C)S(=O)(=O)N1CCC2(CC1)CC(Oc1ccccn1)CO2 (configuration not stated),56.78
19,COc1ccc(CC(=O)NCCCc2nnc3nc(C)cc(C)n23)cc1,0.54
20,CS(=O)(=O)c1ccc(O[C@H]2COCCN(Cc3ccncc3)C2)cc1,50.91
21,COCCNC(=O)C1CN(Cc2csc(C)n2)Cc2ccnn2C1 (configuration not stated),47.54
22,NC1CCCCN(Cc2ccccc2CS(=O)(=O)c2ccccc2)C1 (configuration not stated),21.97
23,COc1ccc(F)cc1C(=O)N1CCC2(CCC(=O)N(C(C)C)C2)CC1,23.76
24,CC[C@@H]1N(Cc2ccco2)CCC[C@]12CCC(=O)N2C,53.46
25,CNS(=O)(=O)c1ccc(CNC(=O)NCC2CCCO2)cc1 (configuration not stated),39.32
26,CNC(=O)c1ccc(S(=O)(=O)NCCc2ccccn2)cc1,24.15

row,Structure (SMILES),INHIBITION [%]
1,CC(C)N1CCC(c2n[nH]cc2S(C)(=O)=O)CC1,53.59
2,CN1CCNC(=O)C12CCN(Cc1ccco1)CC2,27.42
3,CC(C)S(=O)(=O)NCC1CCCN(C(=O)c2ccc(Cl)cc2)C1 (configuration not stated),16.82
4,Cc1ccc(CC(=O)N2CCCC(c3ccn[nH]3)C2)cn1 (configuration not stated),-5.3
5,CC(C)OCCNC(=O)C1CCC(=O)N(C2CCCC2)C1 (configuration not stated),28.95
6,CC(C)(C)OC(=O)NCC1CCCCN1Cc1cccnc1 (configuration not stated),24.05
7,Cn1cccc1CN1CCC2(CCCN(C(=O)c3cnccn3)C2)C1 (configuration not stated),-30.12
8,NC(=O)CC1CCN(C(=O)NCc2ccc(-c3ccn[nH]3)cc2)CC1,7.13
9,O=C(O)c1ccn(COc2c(Cl)cccc2Cl)n1,10.62
10,Cc1noc(CN(CCO)Cc2cc(Br)ccc2F)n1,-18.92
11,CC(=O)c1cccc(NC(=O)Cn2nc(-c3cccs3)oc2=O)c1,51.94
12,CN(Cc1cn2c(n1)CN(Cc1ccsc1)CC2)Cc1ccco1,-9.48
13,Cc1cc(N2CCc3c(ncn3C3CC3)C2)nc(N)n1,-25.22
14,COC(=O)N1CCC(Oc2ccc(C(=O)NCCN(C)C)cc2Cl)CC1,30.62
15,CC(C)Oc1ncc(C(=O)N2CCC(NC(=O)C3CC3)CC2)cc1Cl,-58.69
16,Cc1c(C(=O)NCC(C)(C)S(C)(=O)=O)cccc1-c1ccccn1,-62.92
17,CC(C)c1cc(NCC(O)c2ccc(F)cc2)n2nccc2n1 (configuration not stated),-25.05
18,Cc1nc(C)n(CC2CN(c3ccc(C#N)cn3)CCO2)n1 (configuration not stated),-16.42
19,O=C1CO[C@@H]2CNC[C@H]2N1CC1CC1,27.61
20,O=C(O)c1ccnc(-c2ccnc(COc3ccccc3Cl)n2)c1,17.2
21,CSc1ccc(NCC(=O)NC(=O)NCC(F)(F)F)cc1F,18.63
22,Cc1cc(C(=O)O)c2c(Br)cccc2n1,-34.12
23,CC(C#N)NS(=O)(=O)c1cccc(C(C)C)c1 (configuration not stated),69.67
24,O=C(c1cc(C2CC2)on1)N1C[C@@H]2COC[C@]2(COc2cccnc2)C1,22.68
25,Cc1ccc(-n2ncc(C(=O)N(C)C3CCN(C)CC3)c2N)cc1C,-11.1
26,COC1[C@@H]2CC[C@H]1CN(c1nc(C)nc3ccsc13)C2 (some centres not stated),-67.34

# From ChEMBL document CHEMBL4513216, “Probing the Open Global Health Chemical Diversity Library for Multistage-Active Starting Points for Next-Generation Antimalarials” (ACS Infect Dis, 2020)
